Screens deposited in PubChem by National Center for Advancing Translational Sciences (NCATS).
In the library only some 3.6% were active in any assay of this set; here they are far more common.
Rango-impB inh: inhibitors of Rango-importin beta complex formation | Rango CFP/YFP FRET sensor + importin beta, 45 min | 340,000 tested, 0.031% active | Q14974 | Potency, µM (doses to about 92.2 µM); calls by dose curve; note: nearly all actives have a fitted effect of over 15% in size
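Inhibition scored from the CFP 486 nm/YFP 530 nm FRET ratio 45 min after adding 0.125 microM importin beta to 50 nM Rango biosensor preincubated 5 min with compound (room temperature, PBS with DTT, Tween-20, BSA). No-importin wells as positive control.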
PLK1 PBD block: blocks phosphopeptide binding to human PLK1 polo-box domain. AID 720504. Potency, µM, hits mostly inhibitors. P53350. 360,000 tested, 2.8% active. Plk1 PBD binding of FITC phosphopeptide, fluorescence polarization; note: series mostly up to about 57 µM; nearly all actives have a fitted effect of over 65% in size
PI5P4K alpha inh: PI5P4K alpha (human) kinase inhibition; P48426; PI5P4Kalpha enzyme, ADP-Glo luminescence, 60 min; hits give low values; max response, %; 330,000 tested, 1.2% active; AID 652105; active = max response of -50% or lower; inconclusive = between -30% and -50%; inactive = -30% or higher; note: value at the top dose of about 77 µM
Target sequence (P48426 whole entry, looked up): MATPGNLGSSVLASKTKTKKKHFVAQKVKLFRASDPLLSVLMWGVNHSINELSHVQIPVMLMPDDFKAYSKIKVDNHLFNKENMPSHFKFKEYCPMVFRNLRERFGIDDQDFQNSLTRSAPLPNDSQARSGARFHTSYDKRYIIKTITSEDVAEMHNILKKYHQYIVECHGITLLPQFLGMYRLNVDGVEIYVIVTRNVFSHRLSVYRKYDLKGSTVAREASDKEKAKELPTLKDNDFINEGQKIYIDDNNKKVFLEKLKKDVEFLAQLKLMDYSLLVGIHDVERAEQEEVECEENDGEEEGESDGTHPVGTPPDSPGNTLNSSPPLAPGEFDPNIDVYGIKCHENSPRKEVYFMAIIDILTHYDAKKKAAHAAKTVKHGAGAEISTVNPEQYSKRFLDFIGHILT
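Luminescence from ADP-Glo served as readout of PI5P4Kalpha activity in a qHTS format. Reaction: enzyme, substrate, compound, ATP at 5 microM final, 60 min at RT.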
KAT2A inh: GCN5L2 (KAT2A) acetyltransferase inhibition; Q92830; GCN5L2 HAT assay, ThioGlo1 CoA-SH fluorescence; Potency, µM (highest dose often 58.9 µM), hits mostly inhibitors; 390,000 tested, 0.21% active; AID 504327
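Preincubate 20nM GCN5L2 with compound 15 min, RT → add 50uM ThioGlo1 + 75uM H3(1-25) + 70uM acetyl-CoA → read fluorescence 0 and 20 min. Primary qHTS; fluorescent artifacts likely.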
VDR inh: blocks the human vitamin D receptor | P11473 | VDR-SRC2-3 peptide fluorescence polarization, 2 h | Potency, µM, actives largely listed as inhibitors | 400,000 tested, 0.93% active | AID 504847
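VDR–SRC2-3 interaction, FP format. Cmpds 23 nl via pintool, brief spin, 2 h ambient incubation.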
Rango dissoc inh: prevents RanGTP from dissociating the Rango-importin beta complex; 340,000 tested, 0.071% active; O95149+P62826; Biochemical FRET Rango-importin beta, RanGTP-induced dissociation; Potency, µM (series often up to 46.1 µM); calls by dose curve; note: nearly all actives have a fitted effect of over 45% in size
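Rango/importin beta premix (0.1/0.25 uM final), PBS + 1 mM DTT + 0.02% Tween-20 + 0.1% BSA; cpd 5 min RT; FRET pre-read; + RanGTP-RCC1 (0.6 uM Ran, 2 mM GTP, 0.2 uM RCC1); 45 min RT; FRET post-read, ex 430, em 486/530 nm.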
Of the large screens only hits and unclear results are named; the others gave an inactive call. Unless noted, calls come from the whole dose curve; as a rule, active = well fitted curve in the direction sought with a large enough effect; inconclusive = small, poorly fitted or top-dose-only effect, or another doubt; inactive = no such curve, though single readings can be large; an effect the other way counts as inactive or inconclusive.

Cc1nnc(NC(=O)CSc2nnc(-c3ccoc3C)n2CC(C)C)s1	PLK1 PBD block 27µM, VDR inh inconclusive
O=C(O)/C=C/C(=O)N1CCN(c2ccc(F)cc2)CC1	PLK1 PBD block 19µM
Cc1ccccc1NC(=O)CSc1[nH]c(=O)cc(C)c1C#N	PLK1 PBD block 21µM, PI5P4K alpha inh -56
COc1ccc(NC(=O)CCS(=O)(=O)c2cc3c4c(c2)CCN4C(=O)CC3)cc1OC	none (no result: Rango-impB inh, PLK1 PBD block, PI5P4K alpha inh, Rango dissoc inh)
CN(c1ccc(C(=O)NCc2ccc3c(c2)OCO3)cc1)S(=O)(=O)c1ccccc1	none
Cc1ccc(NC(=O)CN(C)C(=O)c2cccc(Br)c2)cc1	PLK1 PBD block 29.9µM
O=C(Cn1ncc2c([nH]c3ccccc32)c1=O)N1CCN(c2ccccc2F)CC1	Rango-impB inh inconclusive, PLK1 PBD block 27µM
COc1ccc(-c2nc3n(n2)C(c2ccc(OC)c(OC)c2)C(C(=O)Nc2cccnc2)=C(C)N3)cc1 (stereo unspecified)	none (no result: Rango-impB inh, PLK1 PBD block, PI5P4K alpha inh, Rango dissoc inh)
O=C(O)CN1C(=O)/C(=C\c2cn(-c3ccccc3)nc2-c2ccccc2)SC1=S	PLK1 PBD block 21.2µM, PI5P4K alpha inh inconclusive, VDR inh inconclusive
Cn1ccc2cc(S(=O)(=O)N3CCN(C(=O)Nc4ccccc4F)CC3)ccc21	none (no result: Rango-impB inh, PLK1 PBD block, PI5P4K alpha inh, Rango dissoc inh)
Cc1ccc(S(=O)(=O)CCC(=O)N2CCN(c3ccc([N+](=O)[O-])cc3)CC2)cc1	VDR inh 25µM
Cc1ccccc1-c1ccc2ncnc(N3CCNCC3)c2c1	VDR inh 50µM (no result: Rango-impB inh, PLK1 PBD block, PI5P4K alpha inh, Rango dissoc inh)
CCOc1cc(Cn2c(-c3ccc(O)c(OCC)c3)nc3ccccc32)ccc1O	none (no result: Rango-impB inh, PLK1 PBD block, PI5P4K alpha inh, Rango dissoc inh)
O=C(/C=C/c1ccccc1)NC(NC(=S)Nc1ccc(Cl)cc1Cl)C(Cl)(Cl)Cl (stereo unspecified)	PLK1 PBD block 13µM, VDR inh inconclusive
O=C1C=CC(=O)C(CNc2ccc(C(=O)OCc3ccccc3)cc2)=C1	PLK1 PBD block 13µM, PI5P4K alpha inh -77, VDR inh inconclusive (no result: KAT2A inh)
Cc1ccccc1/C=N/Nc1ccnc2cc(Cl)ccc12	PI5P4K alpha inh -75
c1ccc2sc(N3CCOCC3)nc2c1	none (no result: PI5P4K alpha inh)
CCc1nn(CC(=O)N(C)Cc2ccccc2)c(=O)c2cc3sccc3n12	none (no result: Rango-impB inh, PLK1 PBD block, PI5P4K alpha inh, Rango dissoc inh)
CCN(C(=O)CSc1nc2ccccc2n1Cc1ccc(F)cc1Cl)c1ccccc1	none (no result: Rango-impB inh, PLK1 PBD block, PI5P4K alpha inh, Rango dissoc inh)
CC1(C)c2ssc(=S)c2-c2ccccc2N1C(=O)c1ccco1	PLK1 PBD block 15µM, VDR inh inconclusive
COc1cc(/C=C(\C#N)C(=O)c2c[nH]c3ccccc23)cc(OC)c1O	Rango-impB inh inconclusive, PI5P4K alpha inh -75, Rango dissoc inh inconclusive
CC(C)Cn1c(N)c(C(=O)COC(=O)c2cc(-c3ccco3)nc3ccccc23)c(=O)n(C)c1=O	Rango-impB inh inconclusive, PLK1 PBD block inconclusive, PI5P4K alpha inh -97, KAT2A inh inconclusive, VDR inh inconclusive, Rango dissoc inh inconclusive
CN1C(=O)c2ccccc2C(C(=O)O)C1c1cccc(F)c1 (stereo unspecified)	PLK1 PBD block 30µM
CCOC(=O)c1[nH]c(C)c(CCC(=O)N2CCN(c3cc(C)ccc3C)CC2)c1C	none (no result: Rango-impB inh, PLK1 PBD block, PI5P4K alpha inh, Rango dissoc inh)
CC[C@H]1OC(=O)[C@H](C)[C@@H](O[C@H]2C[C@@](C)(OC)[C@@H](O)[C@H](C)O2)[C@H](C)[C@@H](O[C@@H]2O[C@H](C)C[C@H](N(C)C)[C@H]2O)[C@](C)(O)C[C@@H](C)C(=O)[C@H](C)[C@@H](O)[C@]1(C)O	PLK1 PBD block 21µM
CN(C)S(=O)(=O)c1ccc(C(=O)NC(=O)CSc2ccccc2)cc1	Rango-impB inh inconclusive
CCCCn1c(SCC(=O)Nc2nnc(C)s2)nnc1-c1ccoc1C	none
Cc1ccc(NC(=O)CN2C(=O)C3(SCC(=O)N3c3ccc(F)c(F)c3)c3ccccc32)c(C)c1 (stereo unspecified)	none (no result: Rango-impB inh, PLK1 PBD block, PI5P4K alpha inh, Rango dissoc inh)
COc1cccc(CNC(=O)COCc2cc(-c3ccc4c(c3)OCO4)on2)c1	none (no result: Rango-impB inh, PLK1 PBD block, PI5P4K alpha inh, Rango dissoc inh)
